According to PubChem BioAssay (NCATS):
Several values for one entry are separate records, joined by “and”; a condition that tells them apart may be missing. Identical values can stand only once. Records with an inconclusive call do not appear. Activity calls are given as the source filed them. Unless noted, the call rests on the fitted dose curve; in most records, active means well fitted curve in the direction sought with a large enough effect; inconclusive means small, poorly fitted or top-dose-only effect, or another doubt; inactive means no such curve, though single readings can be large; an effect the other way counts as inactive or inconclusive.

How the values were obtained:
[1] = biological target: Cytochrome P450 1A2 (Homo sapiens) (UniProt P05177); test: p450-cyp1a2 (AID 410; calls by dose curve; further: potency means the concentration at half of the fitted maximal effect)
How it was run: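 20nM CYP1A2 with 100uM Luciferin-ME (at Km) in 100mM KPO4; compound preincubated 10 min, NADPH regeneration added, 60 min at room temperature. Luciferin quantified by luminescence after detection reagent; normalized to 57 uM furafylline.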

[2] = biological target: Glucocorticoid receptor (Homo sapiens) (UniProt P04150); test: GR-GFP Redistribution (AID 450;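 active means compounds whose dose series gives a full or clear partial fitted curve of increased nuclear translocation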; further: potency means the concentration at half of the fitted maximal effect); conditions: U2OS GR-GFP nuclear translocation, laser cytometry, 2 h
Sequence of Glucocorticoid receptor (Homo sapiens) (P04150 whole entry, looked up, the tested form may be a part): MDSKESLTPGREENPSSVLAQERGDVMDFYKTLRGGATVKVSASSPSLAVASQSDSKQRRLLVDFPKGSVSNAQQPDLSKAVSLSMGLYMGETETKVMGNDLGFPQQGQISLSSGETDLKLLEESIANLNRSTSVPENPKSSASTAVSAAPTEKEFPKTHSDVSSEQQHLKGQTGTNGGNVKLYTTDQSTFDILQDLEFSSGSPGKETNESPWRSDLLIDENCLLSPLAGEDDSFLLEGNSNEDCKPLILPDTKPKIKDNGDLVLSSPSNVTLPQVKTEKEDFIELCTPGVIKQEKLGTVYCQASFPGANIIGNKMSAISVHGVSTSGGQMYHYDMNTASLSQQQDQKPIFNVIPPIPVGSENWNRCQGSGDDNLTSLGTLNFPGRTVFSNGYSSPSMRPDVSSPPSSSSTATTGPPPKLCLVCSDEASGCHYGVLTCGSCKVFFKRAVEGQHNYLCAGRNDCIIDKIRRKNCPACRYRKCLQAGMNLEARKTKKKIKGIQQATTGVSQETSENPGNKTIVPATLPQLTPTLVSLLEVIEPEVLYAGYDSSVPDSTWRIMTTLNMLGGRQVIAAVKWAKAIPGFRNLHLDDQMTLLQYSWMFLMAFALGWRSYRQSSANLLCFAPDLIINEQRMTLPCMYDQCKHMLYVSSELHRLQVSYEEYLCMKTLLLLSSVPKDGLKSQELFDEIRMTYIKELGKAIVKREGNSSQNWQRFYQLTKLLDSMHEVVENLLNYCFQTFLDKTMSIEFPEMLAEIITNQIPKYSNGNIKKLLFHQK

[3] = biological target: Glucocorticoid receptor (Homo sapiens) (UniProt P04150); test: GR-EFC Redistribution (AID 451; calls by dose curve; further: potency means the concentration at half of the fitted maximal effect); conditions: CHO-K1 GR-EFC translocation, beta-gal luminescence, 2 h
How it was run: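 CHO-K1 cells expressing nuclear EA and GR-ED fragments of b-gal; compounds titrated up to 46 uM final, 2 h at 37 C. GR nuclear translocation read as complemented b-gal luminescence after 1 h RT detection.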

[4] = biological target: Mitogen-activated protein kinase 10 (Mus musculus) (UniProt Q61831); test: JNK3 AlphaScreen Assay (AID 530; active means well fitted curve in either direction with a large enough effect, not every such curve was filed as active;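 further: kinase came from lysate of stimulated human HepG2 cells; signal reports phosphorylation of biotinylated GST-cJun 1-79 at Ser73 with 10 µM ATP; on the % scale 0 is the no-effect control and ±100 the full control effect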)
How it was run: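 Pre-activated (IL-1β/TNFα) JNK3 in HepG2 lysates phosphorylates biotin-GST-cJun(1-79), 10 uM ATP; anti-phospho-cJun(Ser73) AlphaScreen read at room temperature, pH 7.6 Tris buffer. Compounds pre-incubated 15 min as titrations.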

[5] = biological target: 3',5'-cyclic-AMP phosphodiesterase 4B (Homo sapiens) (UniProt Q07343); test: qHTS Assay for Inhibitors of PDE-IV (AID 607; active means well fitted activation curve with a large enough effect in the main read-out, with a control signal flat, not every such curve was filed as active; further: % of control where 0% means no effect)
Sequence of 3',5'-cyclic-AMP phosphodiesterase 4B (Homo sapiens) (Q07343 whole entry, looked up): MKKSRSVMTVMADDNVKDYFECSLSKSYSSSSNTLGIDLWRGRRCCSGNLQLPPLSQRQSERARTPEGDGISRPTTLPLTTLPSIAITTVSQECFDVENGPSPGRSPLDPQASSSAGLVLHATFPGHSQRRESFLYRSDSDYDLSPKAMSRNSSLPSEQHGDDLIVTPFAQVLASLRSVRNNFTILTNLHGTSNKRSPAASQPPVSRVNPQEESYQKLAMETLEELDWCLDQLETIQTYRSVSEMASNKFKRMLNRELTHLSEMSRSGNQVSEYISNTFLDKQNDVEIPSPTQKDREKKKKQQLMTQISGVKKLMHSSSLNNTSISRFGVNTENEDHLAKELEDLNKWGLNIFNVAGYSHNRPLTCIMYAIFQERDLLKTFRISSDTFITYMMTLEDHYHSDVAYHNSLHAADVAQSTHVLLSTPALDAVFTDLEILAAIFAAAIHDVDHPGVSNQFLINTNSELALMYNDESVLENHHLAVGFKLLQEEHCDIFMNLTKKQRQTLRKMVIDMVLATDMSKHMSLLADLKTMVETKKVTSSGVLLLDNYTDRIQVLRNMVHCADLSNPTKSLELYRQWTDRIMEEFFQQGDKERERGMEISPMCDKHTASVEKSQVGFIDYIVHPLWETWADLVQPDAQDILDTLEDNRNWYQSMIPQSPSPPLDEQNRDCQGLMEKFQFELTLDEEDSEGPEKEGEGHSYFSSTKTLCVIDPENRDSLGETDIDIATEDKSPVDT
How it was run: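 Live HEK293 cells with a modified cyclic nucleotide-gated (CNG) channel report intracellular cAMP via membrane-potential dye fluorescence (ex 535/em 590 nm). Endogenous PDE-IV was targeted. Compounds were tested at up to 22.9 uM final; RO 20-1724 100 uM served as control.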

[6] = qHTS Assay for Lipid Storage Modulators (AID 1519; calls by dose curve; on activity change, negative = inhibition: on the % scale 0 is the no-effect control and ±100 the full control effect); conditions: Drosophila S3 cells, BODIPY lipid droplet/cell ratio, laser cytometry, cells loaded with oleic acid
How it was run: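 Cells seeded at 5,000 per well were treated with compounds over a concentration series and loaded with oleic acid (400 uM, as added). Lipid droplet fluorescence (488 nm excitation, 500-530 nm channel) was read by laser-scanning cytometry and normalized to 20 uM Triacsin C.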

[7] = biological target: Ubiquitin carboxyl-terminal hydrolase 1 (Homo sapiens) (UniProt O94782); test: Inhibitors of USP1/UAF1: Pilot qHTS (AID 504865);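 further: rhodamine fluorescence freed from ubiquitin-rhodamine substrate followed over time; top concentration of the series differs between compounds; on the % scale 0 is the no-effect control and ±100 the full control effect; nearly all actives have a fitted effect of over 35% in size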
Sequence of Ubiquitin carboxyl-terminal hydrolase 1 (Homo sapiens) (O94782 whole entry, looked up): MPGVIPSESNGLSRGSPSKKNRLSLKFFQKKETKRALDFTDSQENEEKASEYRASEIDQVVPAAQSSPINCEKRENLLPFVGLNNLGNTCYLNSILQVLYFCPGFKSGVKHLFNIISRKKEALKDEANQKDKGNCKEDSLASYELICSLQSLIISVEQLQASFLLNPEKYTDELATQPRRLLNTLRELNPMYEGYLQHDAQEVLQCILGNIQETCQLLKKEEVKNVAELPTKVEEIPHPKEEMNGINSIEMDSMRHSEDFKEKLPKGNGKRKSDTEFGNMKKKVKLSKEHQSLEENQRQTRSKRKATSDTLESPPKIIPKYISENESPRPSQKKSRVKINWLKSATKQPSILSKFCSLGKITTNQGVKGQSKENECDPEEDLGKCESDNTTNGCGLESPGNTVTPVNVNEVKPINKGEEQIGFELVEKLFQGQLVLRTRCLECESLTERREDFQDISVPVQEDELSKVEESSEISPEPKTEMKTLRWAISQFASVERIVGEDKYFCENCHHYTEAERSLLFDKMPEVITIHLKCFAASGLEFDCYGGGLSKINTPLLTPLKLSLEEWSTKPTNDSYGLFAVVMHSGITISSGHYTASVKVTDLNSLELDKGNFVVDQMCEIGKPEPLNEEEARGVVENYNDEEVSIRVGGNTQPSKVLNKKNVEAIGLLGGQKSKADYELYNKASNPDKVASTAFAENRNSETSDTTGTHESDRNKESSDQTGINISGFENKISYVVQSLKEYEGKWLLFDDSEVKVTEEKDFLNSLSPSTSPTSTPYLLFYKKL
How it was run: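 USP1/UAF1 complex at 1 nM preincubated 15 min at room temperature with compound, then Ub-Rho substrate added at 150 nM final. Fluorescence (480/540 nm) read kinetically in 50 mM HEPES pH 7.8, 0.5 mM EDTA, 1 mM TCEP, 0.1 mg/ml BSA, 0.01% Tween-20.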

[8] = biological target: DNA dC->dU-editing enzyme APOBEC-3G (Homo sapiens) (UniProt Q9HC16); test: qHTS for inhibitors of Vif-A3G interactions: Validation (AID 588379); further: 0% is about no effect
Sequence of DNA dC->dU-editing enzyme APOBEC-3G (Homo sapiens) (Q9HC16 whole entry, looked up): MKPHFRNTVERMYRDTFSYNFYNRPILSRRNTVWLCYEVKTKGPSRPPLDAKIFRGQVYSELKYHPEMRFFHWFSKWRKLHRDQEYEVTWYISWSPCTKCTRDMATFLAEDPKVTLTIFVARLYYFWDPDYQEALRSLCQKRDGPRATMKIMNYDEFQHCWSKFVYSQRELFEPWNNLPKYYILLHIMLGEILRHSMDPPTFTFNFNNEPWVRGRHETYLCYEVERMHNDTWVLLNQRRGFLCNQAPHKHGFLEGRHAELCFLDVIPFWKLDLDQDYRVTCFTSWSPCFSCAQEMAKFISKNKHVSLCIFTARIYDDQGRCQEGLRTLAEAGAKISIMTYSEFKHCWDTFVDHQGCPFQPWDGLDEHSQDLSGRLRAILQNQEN
How it was run: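 HeLa cells stably expressing Vif and A3G-eYFP, 700 cells/well, incubated overnight at 37 deg C, then exposed to compound overnight at 37 deg C. Inhibition of Vif-mediated degradation read as increased yellow fluorescence (Ex 488/Em 500-530) by laser-scanning cytometry.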

[9] = system: Zika virus NS2B-NS3 protease; test: Primary screen GU AMC qHTS for Zika virus inhibitors (AID 1347154);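 further: 0% = no-inhibitor control and -100% = no-enzyme control; nearly all actives have a fitted effect of over 70% in size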
How it was run: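 Unlinked Zika NS2B hydrophilic domain–NS3 protease complex at 25 nM in 10 mM Tris-HCl pH 8.0, 0.01% Tween 20, with an AMC peptide substrate. Fluorescence change (340/450 nm) over 15 min at room temperature, normalized to controls, fitted to 4-parameter Hill.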

[10] = Stat Signaling Pathway (AID 446; active means well fitted curve in either direction with a large enough effect, not every such curve was filed as active;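 further: ME-180 cervical cancer cells given 40 pM IL-6 alongside compound; SIE-controlled beta-lactamase reporter measured as 460/530 nm FRET emission ratio; on the % scale 0 is the no-effect control and ±100 the full control effect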); conditions: ME-180 (cervical carcinoma) SIE beta-lactamase reporter, IL-6 stimulated, 5 h
How it was run: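 IL-6/STAT signaling read in ME-180 cells via an SIE beta-lactamase reporter. Stimulus was 40 pM IL-6 (its AC50) for 5 hrs, so both activation and inhibition register.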

[11] = biological target: Guanine nucleotide-binding protein G(i) subunit alpha-1 (Homo sapiens) (UniProt P63096); test: qHTS Assay for Inhibitors of RGS12 GoLoco Motif Activity (Green Fluorophore) (AID 879);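 further: 0% = labeled peptide with Gαi1 and full inhibition = labeled peptide alone without protein; negative values mean loss of peptide binding seen as reduced polarization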
How it was run: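 Fluorescence polarization assay: 50 nM Gαi1 with 10 nM FITC-labeled RGS12 GoLoco peptide in 10 mM Tris pH 7.5, 150 mM NaCl, 0.1 mM GDP, 0.05% NP40, 10 min at room temperature with compound.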

[12] = biological target: Cytochrome P450 3A4 (Homo sapiens) (UniProt P08684); test: qHTS Assay for Inhibitors and Substrates of Cytochrome P450 3A4 (AID 884); further: on the % scale 0 is the no-effect control and ±100 the full control effect; nearly all actives have a fitted effect of over 50% in size
Sequence of Cytochrome P450 3A4 (Homo sapiens) (P08684 whole entry, looked up): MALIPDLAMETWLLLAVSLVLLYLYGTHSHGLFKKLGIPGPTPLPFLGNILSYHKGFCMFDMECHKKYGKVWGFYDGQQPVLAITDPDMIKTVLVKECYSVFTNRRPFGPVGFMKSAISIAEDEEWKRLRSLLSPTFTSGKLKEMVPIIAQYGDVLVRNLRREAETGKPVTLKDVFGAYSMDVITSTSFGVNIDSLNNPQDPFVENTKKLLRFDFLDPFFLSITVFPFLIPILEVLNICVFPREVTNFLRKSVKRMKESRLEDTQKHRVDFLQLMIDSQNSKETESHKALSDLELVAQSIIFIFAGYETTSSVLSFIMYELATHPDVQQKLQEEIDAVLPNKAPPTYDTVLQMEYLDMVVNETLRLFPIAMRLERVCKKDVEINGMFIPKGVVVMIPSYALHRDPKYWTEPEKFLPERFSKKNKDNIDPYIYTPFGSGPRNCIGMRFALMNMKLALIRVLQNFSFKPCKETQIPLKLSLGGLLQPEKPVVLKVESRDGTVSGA
How it was run: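 20 nM human CYP3A4 with 25 uM Luciferin-PPXE (at KM) in 200 mM KPO4, preincubated 10 min with compound; NADPH regeneration started a 60 min RT reaction. Luciferin detected by luminescence, normalized to 57 uM ketoconazole as full inhibition.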

[13] = biological target: Pyruvate kinase PKM (Homo sapiens) (UniProt P14618); test: qHTS Assay for Activators of Human Muscle Pyruvate Kinase (AID 954; active means well fitted curve in the direction sought with a large enough effect, not every such curve was filed as active;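 further: 0% = uninhibited enzyme and -100% = no enzyme or full thiadiazolimine inhibition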)
Sequence of Pyruvate kinase PKM (Homo sapiens) (P14618 whole entry, looked up): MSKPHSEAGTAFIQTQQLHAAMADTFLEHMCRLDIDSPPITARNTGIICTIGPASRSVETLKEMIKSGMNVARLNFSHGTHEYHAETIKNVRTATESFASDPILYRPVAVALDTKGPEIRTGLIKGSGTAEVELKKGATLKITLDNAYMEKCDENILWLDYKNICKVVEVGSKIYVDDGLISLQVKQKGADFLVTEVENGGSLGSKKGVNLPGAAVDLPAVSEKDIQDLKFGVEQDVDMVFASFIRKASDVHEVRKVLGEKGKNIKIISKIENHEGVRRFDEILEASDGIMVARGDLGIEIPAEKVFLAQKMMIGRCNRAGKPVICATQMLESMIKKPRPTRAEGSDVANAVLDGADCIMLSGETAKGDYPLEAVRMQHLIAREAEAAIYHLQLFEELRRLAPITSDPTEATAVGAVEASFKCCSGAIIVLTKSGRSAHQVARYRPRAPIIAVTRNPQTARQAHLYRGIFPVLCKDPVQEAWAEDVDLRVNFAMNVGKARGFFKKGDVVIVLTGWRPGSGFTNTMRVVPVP
How it was run: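 Enzyme was run at intermediate activity so both inhibitors and activators could be detected. ATP formed from ADP and PEP by 0.1 nM human PKM2 during a 1 h room-temperature incubation was quantified by coupled luciferase luminescence.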

[14] = biological target: Alpha-galactosidase A (Homo sapiens) (UniProt P06280); test: Counterscreen for Glucocerebrosidase Inhibitors: qHTS Assay for Human alpha-Galactosidase at pH 4.5 (AID 992); further: 0% is about no effect
How it was run: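 Read-out is 4-methylumbelliferone fluorescence (365 nm excitation, 440 nm emission) after a pH 10 NaOH/glycine stop. Reactions held 2 nM enzyme and 80 uM substrate at pH 4.5 for 20 min at room temperature.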

[15] = biological target: alpha-glucosidase (Oryza sativa, rice) (UniProt Q653V4); test: Counterscreen for Glucocerebrosidase Inhibitors: qHTS Assay for Rice alpha-Glucosidase at pH 5.0 (AID 997);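 further: 0% = full activity with enzyme and -100% = basal without enzyme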
How it was run: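 Rice alpha-glucosidase (4 nM final) with 400 uM 4-methylumbelliferyl-alpha-D-glucopyranoside in citrate buffer pH 5.0, 20 min at room temperature, stopped at pH 10; fluorescence 365/440 nm, compounds 0.7 nM–77 uM, AC50 from Hill fits.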

[16] = biological target: Cytochrome P450 2C9 (Homo sapiens) (UniProt P11712); test: qHTS Assay for Inhibitors and Substrates of Cytochrome P450 2C9 (AID 883); further: on the % scale 0 is the no-effect control and ±100 the full control effect; nearly all actives have a fitted effect of over 60% in size
Sequence of Cytochrome P450 2C9 (Homo sapiens) (P11712 whole entry, looked up): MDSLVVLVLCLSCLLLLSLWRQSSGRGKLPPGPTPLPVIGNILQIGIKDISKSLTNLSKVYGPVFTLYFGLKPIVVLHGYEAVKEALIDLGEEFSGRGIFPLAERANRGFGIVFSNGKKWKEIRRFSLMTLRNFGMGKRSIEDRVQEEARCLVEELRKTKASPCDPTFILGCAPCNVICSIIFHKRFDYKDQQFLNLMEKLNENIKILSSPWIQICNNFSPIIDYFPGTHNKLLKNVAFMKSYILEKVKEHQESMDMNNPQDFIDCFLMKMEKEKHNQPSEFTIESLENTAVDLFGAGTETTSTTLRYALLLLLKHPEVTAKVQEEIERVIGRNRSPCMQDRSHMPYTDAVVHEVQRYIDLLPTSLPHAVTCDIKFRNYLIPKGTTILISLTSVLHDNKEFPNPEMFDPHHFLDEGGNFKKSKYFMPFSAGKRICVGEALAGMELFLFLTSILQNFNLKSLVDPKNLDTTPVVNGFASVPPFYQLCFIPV
How it was run: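 10nM CYP2C9 + 100uM Luciferin-H (=KM), 25mM KPO4; cpd 10 min 37C; NADPH regen, 60 min 37C; stop/detect with P450 Glo-Buffer 20 min; luminescence. Norm. to 57uM sulphaphenazole as full inhibition.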

[17] = biological target: Cytochrome P450 2C19 (Homo sapiens) (UniProt P33261); test: qHTS Assay for Inhibitors and Substrates of Cytochrome P450 2C19 (AID 899); further: on the % scale 0 is the no-effect control and ±100 the full control effect; nearly all actives have a fitted effect of over 60% in size
Sequence of Cytochrome P450 2C19 (Homo sapiens) (P33261 whole entry, looked up): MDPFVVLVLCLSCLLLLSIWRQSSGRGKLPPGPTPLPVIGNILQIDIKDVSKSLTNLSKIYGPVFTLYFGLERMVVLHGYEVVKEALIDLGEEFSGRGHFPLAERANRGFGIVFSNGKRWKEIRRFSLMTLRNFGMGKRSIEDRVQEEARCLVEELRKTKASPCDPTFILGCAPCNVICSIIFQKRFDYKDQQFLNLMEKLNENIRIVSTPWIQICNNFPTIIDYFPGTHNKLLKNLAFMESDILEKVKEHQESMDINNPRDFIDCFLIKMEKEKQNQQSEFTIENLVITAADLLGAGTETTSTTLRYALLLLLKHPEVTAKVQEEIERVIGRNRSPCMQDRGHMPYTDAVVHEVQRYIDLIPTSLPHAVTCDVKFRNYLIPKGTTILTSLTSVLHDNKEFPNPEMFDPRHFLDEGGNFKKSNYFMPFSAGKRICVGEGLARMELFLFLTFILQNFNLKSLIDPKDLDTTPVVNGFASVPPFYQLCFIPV
How it was run: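 Luminescent read-out of luciferin formed from Luciferin-H EGE (10uM, equal to KM). Enzyme 5nM in 50mM KPO4; compound added, 10 min at 37C, then NADPH regenerating system for 60 min at 37C. Full inhibition defined by 57uM ketoconazole.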

[18] = measured here: cell count channel max response
[19] = measured here: lipid channel max response

N[C@@H](C(=O)O)c1ccc(P(=O)(O)O)cc1
active: Potency [1] 20 µM
3.42%: max response [6, 18]
7.2%: max response [6, 19]
inactive: Potency [2] > 46 µM | Potency [3] > 46 µM | Potency [4] | Potency [5] | activity change, negative = inhibition ([6]; at 57.5 µM (top of the series)) 2.44% | Potency [7] | Potency [8] | Potency [9]

CN1CCN2c3ccccc3Cc3ccccc3[C@@H]2C1
-8.62%: max response [6, 19]
inactive: activity, negative = inhibition ([10]; at 17.2 µM (top of the series)) 2.47% | activity, negative = inhibition ([10]; at 38 µM (top of the series)) -1.53% | Potency [2] > 46 µM and > 20.6 µM | Potency [3] > 46 µM and > 20.6 µM | Potency [4] | Potency [5] | outcome [11] | Potency [12] | outcome [13] | outcome [14] | outcome [15] | activity change, negative = inhibition ([6]; at 25.7 µM (top of the series)) -3.71% | Potency [7] | Potency [8] | Potency [9]
-3.28%: max response [6, 18]

CN(C)CCCSc1ccccc1NC(=O)/C=C\c1ccccc1
23.1%: max response [6, 19]
inactive: Potency [2] > 46 µM | Potency [3] > 46 µM | Potency [4] | Potency [16] | Potency [17] | activity change, negative = inhibition ([6]; at 57.5 µM (top of the series)) 4.73% | Potency [7] | Potency [8] | Potency [9]
14.3%: max response [6, 18]
